The list is not random: actives were taken first. Their share in the collection is about 11%.
ALDH1A1 inh – qHTS Assay for Inhibitors of Aldehyde Dehydrogenase 1 (ALDH1A1); Aldehyde dehydrogenase 1A1 (Homo sapiens), P00352; Purified ALDH1A1, NADH fluorescence, propionaldehyde substrate; Potency, µM (doses to about 75.3 µM), inactives show at the top dose activity, negative = inhibition, hits mostly inhibitors; hit rate 7.3% among 220,000; AID 1030, 2008;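 further: potency means the concentration at half of the fitted maximal effect; plate controls were no enzyme wells and a reference inhibitor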
Target sequence (P00352 whole entry, looked up): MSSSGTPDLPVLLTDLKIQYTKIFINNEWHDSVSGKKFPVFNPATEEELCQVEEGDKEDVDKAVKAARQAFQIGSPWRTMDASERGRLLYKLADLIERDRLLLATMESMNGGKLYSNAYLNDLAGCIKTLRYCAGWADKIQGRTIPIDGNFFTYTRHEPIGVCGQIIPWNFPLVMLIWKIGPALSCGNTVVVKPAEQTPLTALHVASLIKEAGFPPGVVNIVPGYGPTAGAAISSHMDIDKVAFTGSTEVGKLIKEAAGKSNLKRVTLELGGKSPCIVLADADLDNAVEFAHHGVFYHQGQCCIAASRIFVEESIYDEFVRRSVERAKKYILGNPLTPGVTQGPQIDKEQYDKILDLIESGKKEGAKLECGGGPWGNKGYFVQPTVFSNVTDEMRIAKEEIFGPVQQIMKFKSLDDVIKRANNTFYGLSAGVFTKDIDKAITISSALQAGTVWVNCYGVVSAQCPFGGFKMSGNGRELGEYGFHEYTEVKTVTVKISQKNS
KDM4E inh – qHTS Assay for Inhibitors of Human Jumonji Domain Containing 2E (JMJD2E); Lysine-specific demethylase 4E (Homo sapiens), B2RXH2; JMJD2E catalytic domain, FDH-coupled NADH fluorescence (FDH is formaldehyde dehydrogenase); Potency, µM (series often up to 57.1 µM), inactives show at the top dose activity change, negative = inhibition, hits mostly inhibitors; hit rate 1.6% among 230,000; AID 2147, 2009;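 further: potency means the concentration at half of the fitted maximal effect; 0% = wells with enzyme and -100% = buffer wells without enzyme; nearly all actives have a fitted effect of over 50% in size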
PNC inhibitor – High Content Assay for Compounds that inhibit the Assembly of the Perinucleolar Compartment | hit rate 3.1% among 140,000 | AID 2417, 2010 | PC3M PTB-GFP, PNC prevalence imaging, 16 h; active compounds read low | activity change (PNC), negative = inhibition, % at 10 µM;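 active means readout at or below -70, meaning at least 70% loss of cells showing the perinucleolar compartment, a nuclear body marking cancer cells; inconclusive means readout between -30 and a set limit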;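 further: plate controls were DMSO wells for no effect and camptothecin positive control wells for full effect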
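Read-out is percentage of cells bearing a perinucleolar compartment, from automated 20x imaging of fixed, Hoechst-stained PC3M PTB-GFP cells. Cells were seeded 4 h, then exposed 16 h to compound (23 nl of library stock) in duplicate plates.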
HPGD block – qHTS Assay for Inhibitors of HPGD (15-Hydroxyprostaglandin Dehydrogenase) | 15-hydroxyprostaglandin dehydrogenase [NAD(+)] (Homo sapiens), P15428 | purified HPGD, NADH fluorescence kinetic, PGE2 substrate | Potency, µM, inactives show top-dose activity change, negative = inhibition, actives largely listed as inhibitors | hit rate 4.3% among 150,000 | AID 894, 2007; further: potency means the concentration at half of the fitted maximal effect
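NADH formation kinetics: reaction with 30 uM PGE2 and 1 mM NAD+ (final), 20 nM enzyme, Tris-HCl pH 8 with Tween 20, after 15 min compound preincubation at room temperature. Fluorescence change, last versus first of five reads.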
Starred values were filed as active, the others as inactive; ? = inconclusive; . = no result given; [ ] = another dose, or the depositor's remark. Unless noted, the call rests on the fitted dose curve; in most records, active means well fitted inhibition curve with a large enough effect (not every such curve was filed as active); inconclusive means small, poorly fitted or top-dose-only effect, or another doubt; inactive means no such curve, though single readings can be large or run the other way. Unless noted, on the % scale 0 is the no-effect control and ±100 the full control effect.

SMILES	ALDH1A1 inh	KDM4E inh	PNC inhibitor	HPGD block
O=c1cc(-c2ccccc2[N+](=O)[O-])oc2ccccc12	?	6.7%	.	.
Cc1cc(-n2c(C)cc(C(=O)CCl)c2C)no1	1µM*	7.3%	.	.
Oc1ccc2ccccc2c1Cc1c(O)ccc2ccccc12	16.0%[13.5 µM]	.	.	-9.7%
C=CCn1c(=O)/c(=C2/Sc3ccccc3N2CC)s/c1=C1/C(=O)NN=C1C	20µM*	3.2%	.	.
CN(c1cccc(NS(=O)(=O)c2cccs2)c1)S(C)(=O)=O	20µM*	-4.7%	14.1	-7.9%
COC(=O)Cc1c(C)[nH]n(-c2cc(Cl)cc(Cl)c2)c1=O	7.08µM*	-20.1%	.	.
Nc1ccc(N2CCN(c3cccc(Cl)c3)CC2)cc1	14.1µM*	0.8%	11.4	-10.4%
COc1ccc(S(=O)(=O)N2CCN(CC(=O)Nc3cc(OC)cc(OC)c3)CC2)cc1	?	-3.8%	55.9	-12.1%
CCCCCCCCCCCCCCC[C@H](O)[C@@H](N)CO	7.3%	6.1%	.	-5.4%
Cc1nc(SCn2nnc3ccccc3c2=O)nc(C)c1C	?	1.2%	?	14.1µM*
CCN(CC)c1ccc(C2N(C(=O)N3CCOCC3)CCN2S(=O)(=O)c2ccc(C)cc2)cc1 (centres undefined)	7.94µM*	-0.8%	?	-2.6%
COc1ccc(C(=O)Cn2c(NCCO)nc3ccccc32)cc1OC	2.5%	6.3%	-6.4	-3.4%
Cc1ccc(N=C/C(C(=O)C(F)(F)F)=C(\O)c2ccco2)cc1Cl	2.24µM*	?	-19.2	.
O=C(NCC1OCCc2ccccc21)c1ccco1 (centres undefined)	7.94µM*	-8.4%	17.9	-20.7%
COc1cccc(/C=N/Nc2cc(-n3nc(C)cc3-c3ccccc3)ncn2)c1O	17.6%	1.3%	-100.0*	-10.7%
Oc1c(C(c2ccco2)N2CCOCC2)sc2ncnn12 (centres undefined)	14.1µM*	?	7.1	-23.7%
CN1CCCC2(CCN(S(=O)(=O)c3ccccc3)CC2)C1	7.1%	.	.	-10.8%
COc1cccc(Nc2ncc3nc(-c4cn(C)c5ccccc45)c(=O)n(C[C@H]4CCCO4)c3n2)c1	8.7%	.	.	.
C/C(=N\N=C1\NC(=O)CC(C(=O)O)S1)c1cccs1 (centres undefined)	-6.5%	-16.6%	-106.0*	-20.8%
CCCC(C)c1nnc(NC(=O)c2cc(C(=O)OC)cc([N+](=O)[O-])c2)s1 (centres undefined)	7.94µM*	-11.6%	41.0	11.2µM*
CC(C)c1c(O)ccc2c1CCC1[C@@](C)(C=O)CCC[C@@]21C (some centres undefined)	-0.8%	-2.5%	.	-18.4%
O=C(NC1CCCCCC1)C(=S)NCc1ccccc1	25.1µM*	-3.6%	.	.
CCn1ncc(/C=C2/SC(=S)NC2=O)c1C	-13.0%	0.0%	29.5	15.8µM*
Cc1ccc(NC(=O)c2sc(N)nc2-c2ccc([N+](=O)[O-])cc2)c(C)c1	9.6%	-7.8%	.	.
Cc1cc(Oc2ccc(OCC(N)=O)nn2)nc(Cl)n1	1.9%	-6.2%	.	.
SMILES	ALDH1A1 inh	KDM4E inh	PNC inhibitor	HPGD block
NCC1OC(O[C@@H]2[C@H](O)[C@@H](OC3C(O)C(N)CC(N)C3OC3OC(CO)C(O)C(O)C3N)O[C@@H]2CO)C(N)C(O)C1O (some centres undefined)	4.2%	7.1%	.	-9.5%
CCc1cccc(CC)c1NC(=O)c1cccc(NC(=O)c2ccccc2)c1	5.0%	5.2%	28.1	-0.6%
CCC(=O)OCCNc1cc(Sc2nc3ccccc3[nH]2)c2nonc2c1[N+](=O)[O-]	-20.3%	-4.8%	31.5	7.08µM*
Cc1[nH]c2ccccc2c1CN1CCC(Cc2ccccc2)CC1	?	25.1µM*	.	.
CCCCC(=O)Nc1ccc(C(=O)NNC(=S)NC(=O)c2cccs2)cc1	25.1µM*	?	?	.
O=C1CC(Nc2ccc(N3CCOCC3)cc2)C(=O)N1c1cccc(C(F)(F)F)c1 (centres undefined)	8.91µM*	?	22.2	-26.8%
CCN(CC(=O)NCc1ccc(F)cc1)CC(=O)Nc1ccc(S(=O)(=O)N2CCCC2)cc1	11.2µM*	4.3%	.	.
Cc1ccc(NC(=O)C2=C(c3ccccc3)S(=O)(=O)CCS2(=O)=O)cc1	-8.4%	-1.4%	.	.
CC(C)COc1ccc(C(=O)NCc2ccco2)cc1	?	-1.6%	?	15.8µM*
Nc1ncc(Br)cc1S(=O)(=O)NCCC(=O)N1CCN(c2ccccn2)CC1	?	?	-113.4*	-13.0%
O=C(N/N=C/c1ccco1)c1cccc(N2Cc3ccccc3C2)c1	20µM*	-0.8%	.	.
O=C1CC(SCCO)C(=O)N1c1ccccc1 (centres undefined)	-0.2%	-5.1%	-27.3	0.4%
CCOc1ccc(NC(=S)Nc2ccc(OCc3ccccc3)cc2)cc1	3.7%	1.4%	150.1	-7.8%
CCN1C(=O)C(O)(CC(=O)/C=C/C=C/c2ccccc2)c2ccccc21 (centres undefined)	?	6.7%	27.7	-22.5%
Cn1cc(CNCc2ccccc2OCC(O)CN2CCc3ccccc3C2)cn1 (centres undefined)	-2.3%	-11.1%	.	.
N#CC(c1ccc(=O)[nH]n1)c1ccc(Cl)cc1Cl (centres undefined)	-1.3%	0.3%	.	.
CCCNc1nc(Cl)nc(NCc2cccnc2)n1	.	7.5%	.	.
Cc1ccc(OC2C(O)COC2/C=C/C#Cc2ccc(C(C)(C)C)cc2)cc1 (centres undefined)	1.4%[13.5 µM]	.	.	.
C[C@@H](NCc1cc(Br)cc2[nH]c(=O)c(=O)[nH]c12)P(=O)(O)O	0.9%	3.1%	.	-3.3%
COC(=O)C1CCN(C(=O)COC(=O)c2ccc(OC)c(S(=O)(=O)N3CCCc4ccccc43)c2)CC1	4.47µM*	-1.4%	.	.
CCCc1cc(-c2n[nH]c(=S)n2CC(C)C)cs1	11.2µM*	-20.4%	-7.3	?
Cc1cccc(-c2nc(CS(=O)CC(=O)N3CCc4ccccc4C3)c(C)o2)c1 (centres undefined)	?	-0.8%	-105.7*	?
C[C@@]1(C(NC(=O)Cc2ccc(C(F)(F)F)cc2)c2ccc(-c3ccccc3)cc2)C[C@H]1C1CCCCC1 (some centres undefined)	10.5%	25.9%	.	0.7%
O=C(N/N=C/c1ccc(N2CCCCC2)o1)C(O)(c1ccccc1)c1ccccc1	?	?	?	31.6µM*
CN(C(=O)c1ccccc1Cl)C1CCCCC1	1.3%	-6.8%	?	28.2µM*
O=c1c2ccccc2nnn1CSc1ccc2ccccc2n1	2.3%	9.9%	-103.9*	-23.2%
COc1ccc(C(=O)C(/C=N/O)=N/Nc2ccc(F)cc2)cc1	14.8%	-4.2%	.	.
Cc1ccc(C(=O)C2=C(O)C(=O)N(c3ncccn3)C2c2cccc(Cl)c2)o1 (centres undefined)	12.6µM*	-12.0%	1.1	-12.2%
COc1ccccc1N1CCN(C(=O)CSc2nc3ncnc(N)c3[nH]2)CC1	28.2µM*	-2.0%	?	-12.3%
